In PubChem BioAssay (EPA / NIEHS):
Active and inactive are the calls of the source. How the source made its calls: active means hit-call score of the fitted dose curve at least 0.9, where 1 is the maximum; inactive means score below 0.9.

Tests used:
Settings in all cases: mRNA level, 48 h; actives raise or lower the signal
[1] = read-out: Insulin Like Growth Factor 1 (IGF1), IGF1 (gene 3479); experiment: LTEA_HepaRG_IGF1: Life Technologies and Expression Analysis (LTEA) Assay for Insulin Like Growth Factor 1 (IGF1) using HepaRG (AID 2283506)
How it was run: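 Endpoint: IGF1 mRNA change by qRT-PCR, housekeeping-normalized, fitted bidirectionally relative to 0.5% DMSO vehicle. Human HepaRG cells were treated 48 h in serum-free induction medium, eight half-log concentrations topping at 100 uM.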

[2] = read-out: Intercellular Adhesion Molecule 1 (ICAM1), ICAM1 (gene 3383); experiment: LTEA_HepaRG_ICAM1: Life Technologies and Expression Analysis (LTEA) Assay for Intercellular Adhesion Molecule 1 (ICAM1) using HepaRG (AID 2283507)
How it was run: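 Readout is qRT-PCR mRNA level, normalized to three housekeeping genes and fitted bidirectionally against 0.5% DMSO vehicle. Human HepaRG cultures received compound for 48 h, top concentration 100 uM with half-log dilutions.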

[3] = read-out: Insulin-like growth factor-binding protein 1 (IGFBP1), IGFBP1 (gene 3484); experiment: LTEA_HepaRG_IGFBP1: Life Technologies and Expression Analysis (LTEA) Assay for Insulin-like growth factor-binding protein 1 (IGFBP1) using HepaRG (AID 2283508)
How it was run: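 Thawed HepaRG cells are plated for 48 h, switched to serum-free induction medium, then dosed in duplicate for another 48 h (100 uM top, half-log steps). Lysates in RLT go to qRT-PCR, and gain or loss of signal is fitted relative to vehicle.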

[4] = read-out: Interleukin 6 Receptor (IL6R), IL6R (gene 3570); experiment: LTEA_HepaRG_IL6R: Life Technologies and Expression Analysis (LTEA) Assay for Interleukin 6 Receptor (IL6R) using HepaRG (AID 2283510)
How it was run: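 In this HepaRG screen, test chemicals act on cells for 48 h at up to 100 uM (eight half-log points, duplicate wells). IL6R expression is quantified by qRT-PCR after normalization to ACTB, GAPDH and POLR2A, with DMSO as baseline.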

[5] = read-out: Potassium channel subfamily K member 1 (KCNK1), KCNK1 (gene 3775); experiment: LTEA_HepaRG_KCNK1: Life Technologies and Expression Analysis (LTEA) Assay for Potassium channel subfamily K member 1 (KCNK1) using HepaRG (AID 2283511)
How it was run: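 Human HepaRG cultures receive test chemicals for 48 h in 0.5% DMSO, top concentration 100 uM with half-log dilutions. Induction or suppression of KCNK1 mRNA relative to DMSO is derived by bidirectional fitting of qRT-PCR data.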

[6] = read-out: Keratin 19 (KRT19), KRT19 (gene 3880); experiment: LTEA_HepaRG_KRT19: Life Technologies and Expression Analysis (LTEA) Assay for Keratin 19 (KRT19) using HepaRG (AID 2283512)
How it was run: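 KRT19 transcript levels, measured by Fluidigm qRT-PCR against three housekeeping genes, are fitted for gain or loss of signal relative to DMSO. Human HepaRG cells receive test chemicals (top 100 uM, half-log steps, 0.5% DMSO) for 48 hours.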

[7] = read-out: JUN Transcription Factor, JUN (gene 3725); experiment: LTEA_HepaRG_JUN: Life Technologies and Expression Analysis (LTEA) Assay for JUN Transcription Factor using HepaRG (AID 2283513)
How it was run: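 Gene-expression endpoint: JUN mRNA (qRT-PCR, normalized to three reference genes) in HepaRG cultures treated 48 h with chemicals, duplicate wells, 100 uM maximum with half-log dilutions; bidirectional fitting relative to 0.5% DMSO.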

[8] = read-out: Lipase C (LIPC), LIPC (gene 3990); experiment: LTEA_HepaRG_LIPC: Life Technologies and Expression Analysis (LTEA) Assay for Lipase C (LIPC) using HepaRG (AID 2283514)
How it was run: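 In this multiplexed gene-expression screen, human HepaRG cultures received test chemicals for 48 h across eight concentrations with 100 uM highest, in duplicate. Values reflect LIPC mRNA induction or suppression versus DMSO vehicle, from normalized qRT-PCR.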

[9] = read-out: Lipoprotein lipase (LPL), LPL (gene 4023); experiment: LTEA_HepaRG_LPL: Life Technologies and Expression Analysis (LTEA) Assay for Lipoprotein lipase (LPL) using HepaRG (AID 2283515)
How it was run: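 Concentration-response testing used half-log steps from 100 uM in 0.5% DMSO on human HepaRG cells, 48 h, duplicate wells. Phenobarbital 1 mM served as induction control; LPL mRNA was normalized to ACTB, GAPDH, POLR2A.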

[10] = read-out: MicroRNA 122 (MIR122), gene 406906; experiment: LTEA_HepaRG_MIR122: Life Technologies and Expression Analysis (LTEA) Assay for MicroRNA 122 (MIR122) using HepaRG (AID 2283516); further: the transcript read is the microRNA miR-122
How it was run: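 Changes in transcript abundance, up or down relative to 0.5% DMSO vehicle, were scored after 48 h chemical treatment of HepaRG cells (maximum 100 uM). Quantification used TaqMan qRT-PCR normalized to housekeeping genes.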

[11] = read-out: matrix metalloproteinase-10 (MMP10), MMP10 (gene 4319); experiment: LTEA_HepaRG_MMP10: Life Technologies and Expression Analysis (LTEA) Assay for matrix metalloproteinase-10 (MMP10) using HepaRG (AID 2283517)
How it was run: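 In differentiated HepaRG cultures kept in 0.5% DMSO, test chemicals act for 48 h over an eight-point range with a top dose of 100 uM. Expression is then quantified by TaqMan RT-PCR against ACTB, GAPDH and POLR2A.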

MYC, MYC (gene 4609) = experiment: LTEA_HepaRG_MYC: Life Technologies and Expression Analysis (LTEA) Assay for MYC using HepaRG (AID 2283518)
How it was run: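 HepaRG, ~100,000 cells/well, collagen I; 48 h plating; serum-free induction medium; 48 h dosing, duplicate, 100 uM top, half-log, 0.5% DMSO; total RNA → qRT-PCR MYC; gain/loss fit vs DMSO.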

[12] = read-out: matrix metalloproteinase-3 (MMP3), MMP3 (gene 4314); experiment: LTEA_HepaRG_MMP3: Life Technologies and Expression Analysis (LTEA) Assay for matrix metalloproteinase-3 (MMP3) using HepaRG (AID 2283519)
How it was run: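 Human liver HepaRG cultures received chemicals (top concentration 100 uM, 0.5% DMSO) for 48 h in duplicate. MMP3 mRNA induction or loss was then assessed via TaqMan qRT-PCR with housekeeping-gene normalisation.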

[13] = read-out: Paternally Expressed 10 (PEG10), PEG10 (gene 23089); experiment: LTEA_HepaRG_PEG10: Life Technologies and Expression Analysis (LTEA) Assay for Paternally Expressed 10 (PEG10) using HepaRG (AID 2283520)
How it was run: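 After 48 h exposure of differentiated HepaRG cells (0.5% DMSO vehicle, eight concentrations up to 100 uM, duplicates), PEG10 mRNA was measured by TaqMan qRT-PCR. Values were normalised to endogenous control genes and analysed bidirectionally against vehicle.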

[14] = read-out: Nuclear factor NF-kappa-B p105 subunit (Homo sapiens) (UniProt P19838); experiment: LTEA_HepaRG_NFKB1: Life Technologies and Expression Analysis (LTEA) Assay for Nuclear Factor Kappa B Subunit 1 (NFKB1) using HepaRG (AID 2283521);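 further: differentiated human HepaRG liver cells in serum-free induction medium; TaqMan qRT-PCR transcript normalised to ACTB GAPDH and POLR2A housekeeping genes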
How it was run: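 HepaRG, 48 h exposure; 8-pt half-log series from 100 uM in 0.5% DMSO; duplicates. Readout: NFKB1 mRNA by qRT-PCR (Fluidigm arrays), housekeeping-normalized. Gain/loss fit vs DMSO baseline.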

[15] = read-out: Protein phosphatase 2A (PPP2R4), PTPA (gene 5524); experiment: LTEA_HepaRG_PPP2R4: Life Technologies and Expression Analysis (LTEA) Assay for Protein phosphatase 2A (PPP2R4) using HepaRG (AID 2283522)
How it was run: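 Using HepaRG cultures maintained in 0.5% DMSO, chemicals are tested 48 h at up to 100 uM in duplicate. Induction or suppression of PPP2R4 mRNA, measured by qRT-PCR, is fitted bidirectionally against the vehicle baseline.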

[16] = read-out: Phosphatase and tensin (PTEN), PTEN (gene 5728); experiment: LTEA_HepaRG_PTEN: Life Technologies and Expression Analysis (LTEA) Assay for Phosphatase and tensin (PTEN) using HepaRG (AID 2283523)
How it was run: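 Expression of PTEN is quantified in the human liver line HepaRG following two days of dosing (top concentration 100 uM, half-log dilutions, 0.5% DMSO). Values derive from bidirectional curve fitting relative to DMSO controls.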

[17] = read-out: solute carrier (SLC22A1), SLC22A1 (gene 6580); experiment: LTEA_HepaRG_SLC22A1: Life Technologies and Expression Analysis (LTEA) Assay for solute carrier (SLC22A1) using HepaRG (AID 2283524)
How it was run: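 Transcript induction or suppression of SLC22A1 in human HepaRG cultures is scored after 48 h chemical treatment, with DMSO (0.5%) as baseline for bidirectional fitting. Concentrations span eight half-log points topping at 100 uM.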

[18] = read-out: Pyruvate Dehydrogenase Kinase 4 (PDK4), PDK4 (gene 5166); experiment: LTEA_HepaRG_PDK4: Life Technologies and Expression Analysis (LTEA) Assay for Pyruvate Dehydrogenase Kinase 4 (PDK4) using HepaRG (AID 2283525)
How it was run: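 Eight-point, half-log concentration series (max 100 uM, 0.5% DMSO) applied to differentiated HepaRG cells for 48 h in duplicate. Endpoint: PDK4 mRNA induction or repression by qRT-PCR against DMSO baseline.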

[19] = read-out: Interleukin 6 (IL6), IL6 (gene 3569); experiment: LTEA_HepaRG_IL6: Life Technologies and Expression Analysis (LTEA) Assay for Interleukin 6 (IL6) using HepaRG (AID 2283509)
How it was run: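 Changes in IL6 mRNA, up or down relative to 0.5% DMSO controls, were derived from concentration-response curves in human HepaRG cells treated for 48 h at up to 100 uM, with ACTB, GAPDH and POLR2A as normalizers.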

Measured: outcome

Sequence of Nuclear factor NF-kappa-B p105 subunit (Homo sapiens) (P19838 whole entry, looked up): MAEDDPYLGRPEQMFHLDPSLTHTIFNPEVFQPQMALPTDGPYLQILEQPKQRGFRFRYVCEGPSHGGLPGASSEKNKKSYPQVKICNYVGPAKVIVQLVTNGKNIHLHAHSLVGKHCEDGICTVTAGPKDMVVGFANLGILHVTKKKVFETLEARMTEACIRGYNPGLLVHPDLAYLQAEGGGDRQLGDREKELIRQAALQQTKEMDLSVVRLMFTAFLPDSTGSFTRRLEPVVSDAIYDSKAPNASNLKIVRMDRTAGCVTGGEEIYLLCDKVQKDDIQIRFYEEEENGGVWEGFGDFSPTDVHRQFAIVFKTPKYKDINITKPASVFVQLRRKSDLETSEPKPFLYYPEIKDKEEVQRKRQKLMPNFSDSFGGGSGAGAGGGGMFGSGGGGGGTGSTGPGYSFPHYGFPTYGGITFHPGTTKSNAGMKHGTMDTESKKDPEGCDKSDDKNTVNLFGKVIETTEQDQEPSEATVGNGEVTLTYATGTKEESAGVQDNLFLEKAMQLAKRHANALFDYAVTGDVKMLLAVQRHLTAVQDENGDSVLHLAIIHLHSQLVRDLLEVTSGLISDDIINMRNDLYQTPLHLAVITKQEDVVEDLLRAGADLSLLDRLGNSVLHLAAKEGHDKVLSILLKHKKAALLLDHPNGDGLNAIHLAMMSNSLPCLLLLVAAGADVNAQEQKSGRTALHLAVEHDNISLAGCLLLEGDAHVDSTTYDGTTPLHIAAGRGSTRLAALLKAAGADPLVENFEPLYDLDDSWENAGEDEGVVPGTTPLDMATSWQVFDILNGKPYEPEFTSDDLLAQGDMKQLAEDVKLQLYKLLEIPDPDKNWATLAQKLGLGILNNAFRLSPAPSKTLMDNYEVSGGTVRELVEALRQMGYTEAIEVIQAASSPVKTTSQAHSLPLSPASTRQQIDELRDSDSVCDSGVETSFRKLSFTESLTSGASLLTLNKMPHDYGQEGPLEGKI

CC(C)CC(C)(O)C#CC(C)(O)CC(C)C (stereo not drawn)
not listed: [19]
inactive: all other assays above

CNCc1ccc(NC(=O)c2c[nH]c3c2C(=O)CCC3)cc1
not listed: [6] | [7] | [12]
inactive: all other assays above

O=C(O)CC(O)C(=O)O (stereo not drawn)
not listed: [6] | [7] | [12] | [14] | [18]
inactive: all other assays above

CCOC(=O)CC(CC(=O)OCC)(OC(C)=O)C(=O)OCC
not listed: [6] | [12] | [18]
inactive: all other assays above
